Laboratory results taken from PubChem BioAssay (NCATS).
Records with an inconclusive call do not appear. Active and inactive are the calls of the source. Calls follow the shape of the dose curve; as a rule, active = well fitted inhibition curve with a large enough effect; inconclusive = small, poorly fitted or top-dose-only effect; inactive = flat fitted curve, though single readings scatter.

tested on: CP238; experiment: qHTS profiling for inhibitors of Plasmodium falciparum proliferation (AID 504749); also: nearly all actives have a fitted effect of over 60% in size; conditions: P. falciparum in erythrocytes, SYBR Green DNA, 72 h; series mostly up to 12.8 µM
Outline: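 Three-day growth assay of blood-stage parasites in erythrocytes (0.3% parasitemia, 2.5% hematocrit) at 37 C, 5% CO2, quantified by SYBR Green DNA staining after overnight detergent lysis.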

Potency, inactive:
CCOC(=O)O[C@@H](C)OC(=O)[C@@H]1N2C(=O)[C@@H](NC(=O)[C@@H](N)c3ccccc3)[C@H]2SC1(C)C, Cc1cccc(CN2CCN([C@@H](c3ccccc3)c3ccc(Cl)cc3)CC2)c1, Cc1ccsc1/C=C\C1=NCCCN1C, O=C(O)COCCN1CCN([C@@H](c2ccccc2)c2ccc(Cl)cc2)CC1, C#C[C@]1(O)CC[C@@H]2[C@H]3CCC4=CCCC[C@@H]4[C@@H]3CC[C@@]21C, CC1(C)[C@@H](OC(=O)CCC(=O)O)CC[C@@]2(C)[C@H]1CC[C@@]1(C)[C@H]2C(=O)C=C2[C@H]3C[C@](C)(C(=O)O)CC[C@]3(C)CC[C@@]21C, C[C@H](CCC(=O)O)[C@H]1CC[C@@H]2[C@@H]3[C@@H](O)C[C@H]4C[C@@H](O)CC[C@@]4(C)[C@H]3CC[C@@]21C
